# PubChem BioAssay (Tox21)
# Results filed as inconclusive are left out. The source made the active and inactive calls. The call rests on the fitted dose curve; in most records, active means well fitted activation curve with a large enough effect in the signal ratio in the repeat runs (not every such curve was filed as active); inconclusive means weak or mixed curves; inactive means flat fitted curve, though single readings scatter; the % refers to the signal ratio.
# Assay: qHTS assay to identify small molecule agonists of the hypoxia (HIF-1) signaling pathway (AID 1224846)
# Conditions: HRE-bla ME-180 cells, beta-lactamase ratio, 17 h; series mostly up to 76.8 µM; activation: at the top concentration
# Text: U.S. Tox21 Program National Center for Advancing Translational Sciences [NCATS] NIH Chemical Genomics Center [NCGC] U.S. Environmental Protection Agency [EPA] National Institutes of Environmental Health Sciences [NIEHS] National Toxicology Program [NTP] U.S. Food and Drug Administration [FDA] Tox21 Assay Overview: Hypoxia-inducible factor-1 (HIF-1) is the major hypoxia-regulated transcription factor that controls cellular responses to low oxygen concentration. HIF-1 is composed of two subunits: hypoxia responsive HIF-1-alpha and constitutively expressed HIF-1-beta, which is also known as aryl hydrocarbon receptor nuclear translocator. During hypoxic conditions, HIF-1-alpha heterodimerizes with HIF-1-beta and translocates into the nucleus where the HIF-1 complex binds to the hypoxia-response element (HRE) and activates expression of target genes such as VEGF (vascular endothelial growth factor). The HIF-1 pathway is essential to normal growth and development, and is involved in the pathophysiology of cancer, inflammation, and ischemia. Using a beta-lactamase reporter-gene under control of the hypoxia response element, a cell-based assay [CellSensor(TM) HRE-bla ME-180 from Life Technologies, Carlsbad, CA] was used to measure hypoxia-induced signaling. Tox21 10K library compounds were measured for their ability to induce the reporter gene activity.
# Tox21 Assay Protocol Summary: HRE-bla ME-180 cells were dispensed at 2,000 cells per well in 6 uL of assay medium containing 0.5% dialyzed FBS into black wall/clear-bottom 1536-well plates using a Multidrop Combi (Thermo Scientific, Waltham, MA) dispenser. After the assay plates were incubated at 37C and 5% CO2 for 5 hrs, 23 nL of compounds dissolved in DMSO, positive controls or DMSO only was transferred to each well of the assay plate using a Pintool station (Kalypsys, San Diego, CA). The assay plates were incubated at 37C and 5% CO2 for 17 hrs. One uL of LiveBLAzerTM B/G FRET substrate (CCF4-AM) (Life Technologies) was added to each well using a Flying Reagent Dispenser (Aurora Discovery, San Diego, CA).
# On the % scale 0 is the no-effect control and ±100 the full control effect.
row,Structure (SMILES),activation
1,CCCCOC(=O)[C@@H](C)Oc1ccc(Oc2ccc(C(F)(F)F)cn2)cc1,0.0441% (inactive)
2,C=CCOC(=O)c1ccc(C(=O)OCC=C)c(C(=O)OCC=C)c1,-0.451% (inactive)
3,CC(=O)c1ccc2c(c1)CCCC2,-0.49% (inactive)
4,CC1(N)CCC(C(C)(C)N)CC1 (stereo not given),-0.104% (inactive)
5,Cc1nc2ccccc2c(=O)o1,-1.13% (inactive)
6,O=C1OC(=O)c2ccccc21,0.475% (inactive)
7,Cc1cc(O)c2c(c1)C(=O)c1cccc(O)c1C2=O,-0.839% [at 35.5 µM] (inactive)
8,O=C(O)Cc1cccc(-c2cc(CCCCCCc3ccc(O[C@H]4O[C@H](CO)[C@@H](O)[C@H](O)[C@@H]4O)c(-c4cccc(CC(=O)O)c4)c3)ccc2O[C@H]2O[C@H](CO)[C@@H](O)[C@H](O)[C@@H]2O)c1,-0.541% [at 0.291 µM] (inactive)
9,C1=C\CC/C=C\CC/1,0.0404% (inactive)
10,O=C(Oc1ccccc1C(=O)O)c1ccccc1O,-0.0898% [at 35.5 µM] (inactive)
11,CC(C)c1ccccc1O,-1.68% (inactive)
12,O=CN1CCOCC1,0.638% (inactive)
13,CCCCCCCCCCCCC1CO1 (stereo not given),0.925% (inactive)
14,C=CCOCC(O)CCl (stereo not given),-1.19% (inactive)
15,Cn1c(=O)c2c(ncn2CC2OCCO2)n(C)c1=O,-1.32% [at 35.5 µM] (inactive)
16,CC(C)COC(=O)/C=C/c1ccccc1,0.187% (inactive)
17,F[Si-2](F)(F)(F)(F)F,1.28% (inactive)
18,C=C[Si](C)(C)O[Si](C)(C)C=C,0.735% (inactive)
19,CCOC(=O)OCC/C(SC(=O)OCC)=C(\C)N(C=O)Cc1cnc(C)nc1N,-0.78% [at 35.5 µM] (inactive)
20,O=P(O)(O)OCC(O)CO (stereo not given),-1.11% [at 35.5 µM] (inactive)

row,Structure (SMILES),activation
1,COC(/C=C(\C)CCC=C(C)C)OC,-1.89% (inactive)
2,CC(=O)OC(C)c1ccccc1 (stereo not given),1.28% (inactive)
3,CCC1COC(=O)O1 (stereo not given),-0.248% (inactive)
4,CCOc1ccc(NC(=O)OC(C)C)cc1OCC,-0.709% (inactive)
5,CN[C@@H]1[C@H](O)[C@H](NC)[C@H]2O[C@@]3(O)C(=O)C[C@@H](C)O[C@H]3O[C@@H]2[C@H]1O,-0.47% [at 35.5 µM] (inactive)
6,CC(=O)Nc1ncc([N+](=O)[O-])s1,-0.956% [at 35.5 µM] (inactive)
7,Nc1cc(S(=O)(=O)O)ccc1S(=O)(=O)O,-0.315% (inactive)
8,Cc1ccccc1OCC1CO1 (stereo not given),1.11% (inactive)
9,N#CCCOCCOCCC#N,0.759% (inactive)
10,CCCCC(=O)N(C)C,-0.386% (inactive)
11,Cc1cccc(Nc2ccncc2S(=O)(=O)NC(=O)NC(C)C)c1,6.24% [at 35.5 µM] (inactive)
12,CCOC(=O)C(=O)c1csc(NC=O)n1,0.076% [at 35.5 µM] (inactive)
13,Cc1cc(C)cc([N+](=O)[O-])c1,-0.823% (inactive)
14,CCN(Cc1cccc(S(=O)(=O)O)c1)c1ccccc1,0.132% (inactive)
15,COC(OC)C(C)c1ccccc1 (stereo not given),0.0168% (inactive)
16,C=C(C)[C@@H]1CC[C@@H](C)C[C@@H]1O,0.126% (inactive)
17,O=C(/C=C/c1ccccc1)NCCO,-0.185% [at 35.5 µM] (inactive)
18,NC(=O)NNC(N)=O,-1.04% (inactive)
19,CCCCOC(=O)C(=O)OCCCC,-1.05% (inactive)
20,CCCC(C)CC (stereo not given),-0.33% (inactive)
